Compound in the assay: Cc1cc(ccc1-c1ccccc1)C(=O)N1CCCN(CC1)C(=O)CCl [compound 10]
Nature of the assay: probe-labelled cysteine peptide fold change vs DMSO (competition) (log2 fold change); higher = less target engagement (more negative = stronger competition). To be noted: THP-1, incubation time: 4 h.

The full data set covers some 21,000 targets. This sample favours those with the largest changes.
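Further: competitive profiling in live THP-1 cells: cysteine peptides tagged with an iodoacetamide desthiobiotin (IA-DTB) probe, intensity after compound treatment relative to DMSO-treated cells.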

UniProt Q5JSP0, sequence (Q5JSP0 whole entry, looked up): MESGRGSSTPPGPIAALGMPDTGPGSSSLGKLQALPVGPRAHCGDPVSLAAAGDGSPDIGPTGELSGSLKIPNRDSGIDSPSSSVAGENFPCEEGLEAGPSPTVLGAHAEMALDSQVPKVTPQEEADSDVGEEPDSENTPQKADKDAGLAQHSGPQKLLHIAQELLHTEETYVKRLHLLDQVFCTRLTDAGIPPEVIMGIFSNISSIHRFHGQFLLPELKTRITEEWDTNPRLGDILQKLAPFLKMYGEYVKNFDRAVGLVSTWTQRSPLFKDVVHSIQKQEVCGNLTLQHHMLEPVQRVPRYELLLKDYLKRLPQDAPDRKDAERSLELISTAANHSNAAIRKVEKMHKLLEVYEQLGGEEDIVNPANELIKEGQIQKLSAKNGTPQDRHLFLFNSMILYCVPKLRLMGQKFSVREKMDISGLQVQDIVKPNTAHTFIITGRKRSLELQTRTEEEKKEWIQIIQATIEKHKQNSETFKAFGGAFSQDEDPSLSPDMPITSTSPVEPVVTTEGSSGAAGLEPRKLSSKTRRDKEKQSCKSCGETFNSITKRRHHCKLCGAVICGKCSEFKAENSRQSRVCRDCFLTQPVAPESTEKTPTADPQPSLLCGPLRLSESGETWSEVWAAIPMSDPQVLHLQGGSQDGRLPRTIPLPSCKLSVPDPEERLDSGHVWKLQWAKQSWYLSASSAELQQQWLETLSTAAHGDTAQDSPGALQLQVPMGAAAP
UniProt O95834, sequence (O95834 whole entry, looked up): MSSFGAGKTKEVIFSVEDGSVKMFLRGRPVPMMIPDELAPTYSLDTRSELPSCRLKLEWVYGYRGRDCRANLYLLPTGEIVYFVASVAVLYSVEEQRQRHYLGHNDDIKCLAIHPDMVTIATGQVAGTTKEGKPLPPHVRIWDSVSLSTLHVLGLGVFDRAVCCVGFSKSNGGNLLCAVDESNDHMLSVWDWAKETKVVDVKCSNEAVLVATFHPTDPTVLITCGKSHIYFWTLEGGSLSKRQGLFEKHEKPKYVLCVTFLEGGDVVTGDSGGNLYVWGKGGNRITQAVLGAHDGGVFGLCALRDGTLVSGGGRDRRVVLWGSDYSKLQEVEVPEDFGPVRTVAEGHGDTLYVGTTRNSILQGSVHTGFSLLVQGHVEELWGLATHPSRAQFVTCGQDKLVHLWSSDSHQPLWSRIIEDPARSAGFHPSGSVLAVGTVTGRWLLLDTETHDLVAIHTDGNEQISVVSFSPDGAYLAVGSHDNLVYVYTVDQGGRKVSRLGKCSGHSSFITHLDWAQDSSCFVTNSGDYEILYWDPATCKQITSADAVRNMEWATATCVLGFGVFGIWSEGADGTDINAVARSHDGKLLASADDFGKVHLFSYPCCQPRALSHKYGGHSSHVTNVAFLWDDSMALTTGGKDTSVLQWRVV
UniProt Q15910, sequence (Q15910 whole entry, looked up): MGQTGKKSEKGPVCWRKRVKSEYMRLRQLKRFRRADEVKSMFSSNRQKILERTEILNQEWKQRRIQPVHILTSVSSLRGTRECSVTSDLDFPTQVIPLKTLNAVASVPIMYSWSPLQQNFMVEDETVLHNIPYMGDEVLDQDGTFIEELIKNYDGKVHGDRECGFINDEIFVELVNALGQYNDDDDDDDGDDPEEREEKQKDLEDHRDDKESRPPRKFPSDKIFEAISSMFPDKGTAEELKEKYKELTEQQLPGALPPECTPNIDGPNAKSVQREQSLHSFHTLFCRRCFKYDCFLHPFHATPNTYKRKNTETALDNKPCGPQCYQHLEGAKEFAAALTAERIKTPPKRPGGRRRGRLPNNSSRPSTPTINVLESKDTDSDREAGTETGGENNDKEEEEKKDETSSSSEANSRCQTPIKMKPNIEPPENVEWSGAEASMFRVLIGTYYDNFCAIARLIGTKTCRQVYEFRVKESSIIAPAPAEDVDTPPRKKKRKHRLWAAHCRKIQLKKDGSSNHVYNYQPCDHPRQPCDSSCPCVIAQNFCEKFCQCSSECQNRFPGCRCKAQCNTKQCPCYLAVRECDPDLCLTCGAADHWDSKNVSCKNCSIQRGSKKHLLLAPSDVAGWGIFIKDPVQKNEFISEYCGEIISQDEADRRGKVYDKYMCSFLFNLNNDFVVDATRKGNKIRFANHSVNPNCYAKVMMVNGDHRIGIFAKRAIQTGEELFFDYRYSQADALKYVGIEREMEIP
UniProt Q8NEZ5, sequence (Q8NEZ5 whole entry, looked up): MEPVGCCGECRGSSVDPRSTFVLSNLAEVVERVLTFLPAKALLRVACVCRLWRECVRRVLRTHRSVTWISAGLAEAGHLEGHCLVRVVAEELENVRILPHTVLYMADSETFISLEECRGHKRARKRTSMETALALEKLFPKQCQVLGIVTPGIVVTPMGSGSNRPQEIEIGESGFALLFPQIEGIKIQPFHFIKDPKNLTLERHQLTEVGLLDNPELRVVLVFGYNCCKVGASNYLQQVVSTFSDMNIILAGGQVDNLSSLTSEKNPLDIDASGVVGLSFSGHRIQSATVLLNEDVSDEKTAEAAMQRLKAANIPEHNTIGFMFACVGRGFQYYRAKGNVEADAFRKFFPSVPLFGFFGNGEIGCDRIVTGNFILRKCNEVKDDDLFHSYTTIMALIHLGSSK
UniProt Q96E09, sequence (Q96E09 whole entry): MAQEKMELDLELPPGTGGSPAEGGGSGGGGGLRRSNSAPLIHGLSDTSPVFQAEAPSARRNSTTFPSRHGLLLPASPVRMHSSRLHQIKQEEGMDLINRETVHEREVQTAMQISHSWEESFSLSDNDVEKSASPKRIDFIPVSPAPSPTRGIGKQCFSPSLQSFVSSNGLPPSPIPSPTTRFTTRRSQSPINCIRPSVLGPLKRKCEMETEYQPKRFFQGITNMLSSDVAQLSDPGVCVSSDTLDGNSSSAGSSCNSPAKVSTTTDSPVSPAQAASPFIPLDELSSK
UniProt Q9NWS6, sequence (Q9NWS6 whole entry, looked up): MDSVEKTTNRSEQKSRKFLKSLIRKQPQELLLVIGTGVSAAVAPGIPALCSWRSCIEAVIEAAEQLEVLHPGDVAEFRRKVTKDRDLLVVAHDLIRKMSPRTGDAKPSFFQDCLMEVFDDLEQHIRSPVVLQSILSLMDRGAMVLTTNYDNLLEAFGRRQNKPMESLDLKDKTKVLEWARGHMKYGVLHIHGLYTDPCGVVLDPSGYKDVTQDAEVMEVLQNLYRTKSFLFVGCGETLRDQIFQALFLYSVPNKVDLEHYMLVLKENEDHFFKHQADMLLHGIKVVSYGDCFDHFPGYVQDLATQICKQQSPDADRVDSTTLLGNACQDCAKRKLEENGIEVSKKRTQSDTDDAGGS
UniProt P33316, sequence (P33316 whole entry, looked up): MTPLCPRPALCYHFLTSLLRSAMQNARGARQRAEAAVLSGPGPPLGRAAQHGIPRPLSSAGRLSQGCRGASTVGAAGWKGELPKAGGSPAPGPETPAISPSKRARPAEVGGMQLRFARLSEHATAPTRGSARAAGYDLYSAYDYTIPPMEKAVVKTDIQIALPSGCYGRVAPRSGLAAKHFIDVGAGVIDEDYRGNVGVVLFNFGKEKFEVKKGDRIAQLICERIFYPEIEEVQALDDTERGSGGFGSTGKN
UniProt P28715, sequence (P28715 whole entry): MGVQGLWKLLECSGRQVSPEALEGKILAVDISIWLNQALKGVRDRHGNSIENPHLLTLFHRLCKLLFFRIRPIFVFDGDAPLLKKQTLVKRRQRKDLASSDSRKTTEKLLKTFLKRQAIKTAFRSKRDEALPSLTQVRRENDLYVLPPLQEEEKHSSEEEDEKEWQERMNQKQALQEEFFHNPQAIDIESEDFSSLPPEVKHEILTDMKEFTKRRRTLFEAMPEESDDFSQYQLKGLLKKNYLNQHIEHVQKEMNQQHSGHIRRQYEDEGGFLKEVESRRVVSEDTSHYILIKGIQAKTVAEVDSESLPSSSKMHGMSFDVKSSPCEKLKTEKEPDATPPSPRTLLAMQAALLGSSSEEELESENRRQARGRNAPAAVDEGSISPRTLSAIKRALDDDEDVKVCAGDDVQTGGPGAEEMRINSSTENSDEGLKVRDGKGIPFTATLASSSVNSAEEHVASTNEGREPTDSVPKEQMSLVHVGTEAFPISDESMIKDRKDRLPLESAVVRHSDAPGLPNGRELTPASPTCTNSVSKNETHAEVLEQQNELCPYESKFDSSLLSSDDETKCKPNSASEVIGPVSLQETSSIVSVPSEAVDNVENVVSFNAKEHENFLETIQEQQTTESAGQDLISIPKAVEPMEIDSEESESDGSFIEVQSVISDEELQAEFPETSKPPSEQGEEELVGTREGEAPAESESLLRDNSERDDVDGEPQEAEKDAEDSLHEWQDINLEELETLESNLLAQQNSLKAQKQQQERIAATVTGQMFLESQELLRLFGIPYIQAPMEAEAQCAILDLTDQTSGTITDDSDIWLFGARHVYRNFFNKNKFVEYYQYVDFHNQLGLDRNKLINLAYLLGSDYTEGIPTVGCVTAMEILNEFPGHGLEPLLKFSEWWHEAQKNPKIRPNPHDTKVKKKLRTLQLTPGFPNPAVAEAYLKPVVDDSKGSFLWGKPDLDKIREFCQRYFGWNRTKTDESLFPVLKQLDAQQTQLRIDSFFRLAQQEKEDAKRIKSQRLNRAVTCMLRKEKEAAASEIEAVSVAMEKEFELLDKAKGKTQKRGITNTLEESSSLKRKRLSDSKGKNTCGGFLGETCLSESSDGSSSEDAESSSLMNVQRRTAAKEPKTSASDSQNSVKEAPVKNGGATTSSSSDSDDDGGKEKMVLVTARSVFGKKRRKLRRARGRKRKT
UniProt Q9Y3B2, sequence (Q9Y3B2 whole entry, looked up): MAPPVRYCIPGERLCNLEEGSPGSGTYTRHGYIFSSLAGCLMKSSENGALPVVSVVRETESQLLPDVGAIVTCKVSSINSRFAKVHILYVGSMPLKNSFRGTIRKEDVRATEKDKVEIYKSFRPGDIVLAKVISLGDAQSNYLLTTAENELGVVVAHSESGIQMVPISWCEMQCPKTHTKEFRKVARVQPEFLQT

Turning to “EZH2_Q15910_324_NTETALDNKPCGPQCYQHLEGAK (UniProt Q15910)”, the “probe-labelled cysteine peptide fold change” value was 0.251 (10 µM) and -0.196 (50 µM).
With “ELOVL5_Q9NYP7_61_NKQPFSCR (UniProt Q9NYP7)”, the “probe-labelled cysteine peptide fold change” value was -0.567 (10 µM) and -1.94 (50 µM).
In the case of “EPRS_P07814_92+105_LSSCDSFTSTINELNHCLSLR (UniProt P07814)”, the “probe-labelled cysteine peptide fold change” value (10 µM) amounted to 0.0532 and the “probe-labelled cysteine peptide fold change” value (50 µM) is -0.00186.
“ELAVL1_Q15717_13_SNGYEDHMAEDCR (UniProt Q15717)”: the “probe-labelled cysteine peptide fold change” value was found to be 0.863 (10 µM) and 1.62 (50 µM).
For “FAM118A_Q9NWS6_113_TGDAKPSFFQDCLMEVFDDLEQHIR (UniProt Q9NWS6)”, in that order: 0.174 and -0.519.
In the case of “EFNB1_P98172_89+101_LYLVRPEQAAACSTVLDPNVLVTCNRPEQEIR (UniProt P98172)”, the “probe-labelled cysteine peptide fold change” value runs as follows: (10 µM) -0.388; (50 µM) -0.49.
Regarding “FANCG_O15287_417_AQDALTLCEELLSR (UniProt O15287)”, the “probe-labelled cysteine peptide fold change” value came to 0.0123 (10 µM) and 0.0425 (50 µM).
With “EPRS_P07814_1076_KLGVENCYFPMFVSQSALEK (UniProt P07814)”, the “probe-labelled cysteine peptide fold change” value is, setting by setting: (10 µM) 0.288; (50 µM) 0.373.
“EML4_Q9HC35_638_LVDEPGHCADFHPSGTVVAIGTHSGR (UniProt Q9HC35)”: the “probe-labelled cysteine peptide fold change” value (10 µM) was 0.109 and the “probe-labelled cysteine peptide fold change” value (50 µM) amounted to 0.328.
The like results for “FAM120A_Q9NZB2_919_VAAASGHCGAFSGSDSSR (UniProt Q9NZB2)” were, in that order, -0.383 and -0.344.
“EXOSC6_Q5RKV6_117_APPGGCEERELALALQEALEPAVR (UniProt Q5RKV6)”: the “probe-labelled cysteine peptide fold change” value is -0.5 (10 µM) and -1.49 (50 µM).
In the case of “FAM122A_Q96E09_193_SQSPINCIRPSVLGPLK (UniProt Q96E09)”, the “probe-labelled cysteine peptide fold change” value is -0.132 (10 µM) and -0.161 (50 µM).
As to “DYNC1H1_Q14204_1888_CYLTMTQALEAR (UniProt Q14204)”, the “probe-labelled cysteine peptide fold change” value reads like this: (10 µM) -0.0386; (50 µM) -0.161.
“EIF2B1_Q14232_218_IGTNQMAVCAK (UniProt Q14232)”: the “probe-labelled cysteine peptide fold change” value was -0.148 (10 µM) and -0.133 (50 µM).
For “EXOSC2_Q13868_259_MMLYDTSILYCYEASLPHQIK (UniProt Q13868)”, in that order: 0.341 and 0.254.
For “ERCC5_P28715_550_NETHAEVLEQQNELCPYESK (UniProt P28715)”, in that order: -0.452 and -0.364.
The like results for “EXOSC6_Q5RKV6_248_LGLEGCQR (UniProt Q5RKV6)” were, in that order, -0.00681 and 0.0231.
With “EEF1A1_P68104_31_CGGIDKR<|>EEF1A2_Q5VTE0_31_CGGIDKR (UniProt Q5VTE0+P68104)”, the “probe-labelled cysteine peptide fold change” value reads like this: (10 µM) -1.04; (50 µM) -1.79.
Take “EXOSC10_Q01780_327_SFLGLTCLMQISTR (UniProt Q01780)”: the “probe-labelled cysteine peptide fold change” value was found to be 0.419 (10 µM) and 0.333 (50 µM).
For “FAM208A_Q9UK61_149_ACLVHNELLEK (UniProt Q9UK61)”, the “probe-labelled cysteine peptide fold change” value is -0.2 (10 µM) and -1.18 (50 µM).
Take “EPRS_P07814_350_IDMSSNNGCMRDPTLYR (UniProt P07814)”: the “probe-labelled cysteine peptide fold change” value reads like this: (10 µM) -0.0274; (50 µM) -0.367.
As for “FAM76B_Q5HYJ3_73_PCQYCNIIAAFIGTK (UniProt Q5HYJ3)”, the “probe-labelled cysteine peptide fold change” value runs as follows: (10 µM) -0.188; (50 µM) 0.0361.
As for “ERCC4_Q92889_803_ILWCPSPHATAELFEELK (UniProt Q92889)”, the “probe-labelled cysteine peptide fold change” value reads like this: (10 µM) -0.169; (50 µM) 0.181.
The like results for “EXOSC6_Q5RKV6_117_RAPPGGCEERELALALQEALEPAVR (UniProt Q5RKV6)” were, in that order, -0.569 and -1.04.
For “EXOSC1_Q9Y3B2_40_HGYIFSSLAGCLMK (UniProt Q9Y3B2)”, in that order: 0.118 and -0.0583.
Regarding “DOCK10_Q96BY6_1310_TDNCEK (UniProt Q96BY6)”, the “probe-labelled cysteine peptide fold change” value is -0.105 (10 µM) and -0.108 (50 µM).
As to “FBXO22_Q8NEZ5_7_MEPVGCCGECR (UniProt Q8NEZ5)”, the “probe-labelled cysteine peptide fold change” value was -0.235 (10 µM) and 1.31 (50 µM).
“EML2_O95834_110_CLAIHPDMVTIATGQVAGTTK (UniProt O95834)”: the “probe-labelled cysteine peptide fold change” value is, setting by setting: (10 µM) -0.0841; (50 µM) 0.0588.
For “EEF1A1_P68104_234_DGNASGTTLLEALDCILPPTRPTDKPLRLPLQDVYK (UniProt P68104)”, in that order: -0.124 and -0.435.
For “DTX3L_Q8TDB6_219_DSCISPSEPETK (UniProt Q8TDB6)”, the “probe-labelled cysteine peptide fold change” value by setting is: (10 µM) -0.446; (50 µM) -0.672.
Consider “ELP4_Q96EB1_361_LNNLICDESDVK (UniProt Q96EB1)”, for which the “probe-labelled cysteine peptide fold change” value (10 µM) was -0.0288 and the “probe-labelled cysteine peptide fold change” value (50 µM) is 0.12.
The like results for “DPH5_Q9H2P9_120_VIHNASIMNAVGCCGLQLYK (UniProt Q9H2P9)” were, in that order, 0.0911 and 0.264.
For “EHMT1_Q9H9B1_1111_LLPEFNMAEPPLIFECNHACSCWR (UniProt Q9H9B1)”, the “probe-labelled cysteine peptide fold change” value was 0.0188 (10 µM) and -0.282 (50 µM).
The like results for “FCHSD2_O94868_200_SECNSK (UniProt O94868)” were, in that order, -0.126 and -0.158.
With “FAM126A_Q9BYI3_401_ETTGESCK (UniProt Q9BYI3)”, the “probe-labelled cysteine peptide fold change” value by setting is: (10 µM) -0.493; (50 µM) -1.16.
For the target “DUT_P33316-2_3_PCSEETPAISPSK (UniProt P33316)”, the “probe-labelled cysteine peptide fold change” value is, setting by setting: (10 µM) -0.335; (50 µM) -0.042.
For “FGD3_Q5JSP0_184_LHLLDQVFCTR (UniProt Q5JSP0)”, in that order: 0.0176 and 0.345.

The record behind these values is the supplement of paper PMC12067093, “Discovery and optimisation of a covalent ligand for TRIM25 and its application to targeted protein ubiquitination” (Chemical Science, 2025).
